In all, about 6,200 compounds went through this assay and about 2,900 (47%) were called active. So high a share suggests a set chosen from earlier hits. The list shows a part of the results. A number with no mark means an inactive call. No stated cut-off is given here; in the data, active means inhibition above about 50%; inactive means the rest.
Assay: Mycobacterium tuberculosis growth inhibition, primary screen (AID 1259343)
Details: inhibition: at 10 µM, hits give high values; outcome: 10 uM

**Q.** Which inhibition does the source give for CSc1cccc(NC(=O)c2cc(=O)c(OCc3ccc(F)cc3)c[nH]2)c1 here?
**A.** 85.5% (active)

**Q.** Which inhibition does the source give for COc1ccc(CC2CN(Cc3ccc(OC)c(F)c3)CCO2)cc1 (stereo not drawn) here?
**A.** 30.9%

**Q.** For COc1ccc(N=C(Nc2ccc(OC)cc2)SC)cc1, which inhibition is on record?
**A.** 74.3% (active)

**Q.** With Oc1ccc(C2=CCN(c3ncnc4ccccc34)CC2)cc1 as the molecule, how does the inhibition read?
**A.** 15.6%

**Q.** For CCC1CCc2c(sc3nc[nH]c(=O)c23)C1 (stereo not drawn), which inhibition is on record?
**A.** 51.2% (active)

**Q.** Which inhibition does the source give for CNC(=O)C(C#N)C(=O)c1sc(-c2ccc(Cl)s2)nc1C (stereo not drawn) here?
**A.** 54.5% (active)

**Q.** With Cc1c(C(=O)O)cnn1-c1ccc(Br)cc1 as the molecule, how does the inhibition read?
**A.** 39.2%

**Q.** Which inhibition does the source give for CCc1cccc(N2CCC(NC(=O)Nc3nccs3)CC2)c1 here?
**A.** 51.4% (active)

**Q.** Which inhibition does the source give for Cc1nc(N2CCCCC2)c2c3c(sc2n1)CC(C)CC3 (stereo not drawn) here?
**A.** -32.2%

**Q.** With O=C(O)c1ccc(Oc2cccc(Br)c2)cc1 as the molecule, how does the inhibition read?
**A.** 91.5% (active)

**Q.** Which inhibition does the source give for CCCc1ccc(C(O)c2ncc(-c3ccccc3C)[nH]2)cc1 (stereo not drawn) here?
**A.** 78% (active)

**Q.** For COc1cccc(-n2cc(CN(C)Cc3cccc4nonc34)cn2)c1, which inhibition is on record?
**A.** 83.4% (active)

**Q.** For Nc1cc([N+](=O)[O-])ccc1NS(=O)(=O)c1ccc(Cl)cc1, which inhibition is on record?
**A.** -52.1%

**Q.** With CC(C)CCC(=O)C(C#N)c1nnc(-c2ccccc2)n1C (stereo not drawn) as the molecule, how does the inhibition read?
**A.** 85.2% (active)

**Q.** Which inhibition does the source give for O=C(CCCc1ccc(Cl)cc1)N1CCCC(CO)(Cc2ccc(F)cc2F)C1 (stereo not drawn) here?
**A.** 18.9%

**Q.** For O=C(Cc1cc(-c2ccc3c(c2)OCO3)on1)NCCC1=CCCCC1, which inhibition is on record?
**A.** 41%

**Q.** For Cc1cc(NC(=O)CNC(c2ccccn2)C(C)C)ccc1Cl (stereo not drawn), which inhibition is on record?
**A.** 79.4% (active)

**Q.** With Oc1[nH]c2c(Cl)cc(Cl)cc2c1N=Nc1nc2ccccc2o1 as the molecule, how does the inhibition read?
**A.** 101% (active)

**Q.** Which inhibition does the source give for OC(c1cc(C(F)(F)F)nc2c(C(F)(F)F)cccc12)C1CCCCN1 (stereo not drawn) here?
**A.** 78.8% (active)

**Q.** Which inhibition does the source give for Cc1ccc(CN(C)c2ccc(C(=O)O)cc2)cc1 here?
**A.** 51.7% (active)

**Q.** With S=c1oc(-c2cccc(Cl)c2)nn1CN1CCC(c2nnc3ccccn23)CC1 as the molecule, how does the inhibition read?
**A.** 22.7%

**Q.** Which inhibition does the source give for CC(NC(=O)NC(=O)N(C1CCCCC1)S(C)(=O)=O)C1CC2CCC1C2 (stereo not drawn) here?
**A.** 79.8% (active)

**Q.** For CCc1c(C)nc(-n2nc(C)cc2NC(=O)c2cccc(OC)c2)[nH]c1=O, which inhibition is on record?
**A.** 102% (active)

**Q.** For COc1ccc(NC(=O)c2sc(=O)n(Cc3ccccc3)c2C)cc1, which inhibition is on record?
**A.** 5.9%

**Q.** Which inhibition does the source give for O=C(c1cc(COc2ccc(-n3cncn3)cc2)on1)N1CCCCO1 here?
**A.** inactive

**Q.** For CCc1ccc(NC(=O)CSc2nc(=O)n3ccccc3n2)cc1, which inhibition is on record?
**A.** -1.93%

**Q.** For N#Cc1ccc(Nc2ccc(N3CCCC3)c(F)c2)nc1, which inhibition is on record?
**A.** 48.8%

**Q.** For COC(=O)c1cc(-c2ccc(OC)cc2)on1, which inhibition is on record?
**A.** 30.9%

**Q.** With Cc1ccc(CSc2nc(=O)n3ccc(C)cc3n2)cc1 as the molecule, how does the inhibition read?
**A.** 24.5%

**Q.** Which inhibition does the source give for Cc1ccc(CSc2nc(CC(=O)NC3CC3)cs2)cc1 here?
**A.** 50%

**Q.** Which inhibition does the source give for O=c1ccc(-c2ccc(F)cc2)nn1Cc1ccc(C(F)(F)F)cc1 here?
**A.** 20%

**Q.** For Cc1noc(CN(C)C(=O)c2cc(C(C)C)no2)n1, which inhibition is on record?
**A.** -37.1%

**Q.** For O=C(NNC1c2ccccc2-c2ccccc21)c1ccccc1, which inhibition is on record?
**A.** 32.6%

**Q.** With COC(=O)c1ccc(CN(Cc2ccc(OC)cc2)C2CC2)o1 as the molecule, how does the inhibition read?
**A.** 54.7% (active)

**Q.** With Fc1ccc(Cc2nc(CSc3c(F)c(F)cc(F)c3F)cs2)c(Cl)c1 as the molecule, how does the inhibition read?
**A.** 50.2% (active)

**Q.** Which inhibition does the source give for O=C(O)CCCSc1ncnc2sc3c(c12)CCCC3 here?
**A.** 51% (active)

**Q.** For O=C(c1ccno1)N1CCC(Cc2ccc(F)cc2)CC1, which inhibition is on record?
**A.** 56.4% (active)

**Q.** With CCOC(=O)CCCCCCCCCCCCC1C=CCC1 (stereo not drawn) as the molecule, how does the inhibition read?
**A.** -30.7%

**Q.** With CN(CCC1CCCCO1)c1nncc(-c2ccccc2)n1 (stereo not drawn) as the molecule, how does the inhibition read?
**A.** 52.4% (active)

**Q.** Which inhibition does the source give for Cc1cc(NC(=O)C23CC4CC(CC(C4)C2)C3)n(-c2nc3c(c(=O)[nH]2)CCC3)n1 here?
**A.** 101% (active)

**Q.** For CCc1ccc(S(=O)(=O)N2CCC(CO)(Cc3ccc(OC)cc3)CC2)s1, which inhibition is on record?
**A.** 15.3%

**Q.** Which inhibition does the source give for O=c1cc(O)c2ccccc2o1 here?
**A.** -50.4%

**Q.** Which inhibition does the source give for N#CC1(C(=O)Nc2nc(-c3cccc(C(F)(F)F)c3)cs2)CCCC1 here?
**A.** 55.5% (active)

**Q.** Which inhibition does the source give for Cc1sc2nc(-c3ccco3)oc(=O)c2c1C here?
**A.** -5.77%

**Q.** With c1ccc2[nH]c(-c3ccc(OCc4nc(CC5CC5)no4)cc3)nc2c1 as the molecule, how does the inhibition read?
**A.** 10.7%

**Q.** Which inhibition does the source give for Cc1occc1C(=O)Nc1cc(Cl)ccc1C(=O)O here?
**A.** 62.5% (active)

**Q.** Which inhibition does the source give for Cn1c(CNC(=O)Cc2c(Cl)cccc2Cl)n[nH]c1=S here?
**A.** 8.23%

**Q.** Which inhibition does the source give for Cc1cccc(NC(=O)c2cc(Oc3ccc([N+](=O)[O-])cc3F)n(C)n2)c1 here?
**A.** 35.6%

**Q.** Which inhibition does the source give for O=C(NCC(F)(F)F)c1cccc(Oc2ccccc2)c1 here?
**A.** 74.4% (active)

**Q.** For CN(CC1Cc2ccccc2O1)C(=O)Nc1nc(-c2ccccc2)ns1 (stereo not drawn), which inhibition is on record?
**A.** 4.41%

**Q.** With CC(CCc1ccccc1)NC(=O)c1cc(Cl)ccn1 (stereo not drawn) as the molecule, how does the inhibition read?
**A.** 43.1%

**Q.** With CC(c1ccc(Cl)cc1)N(C)C(=O)c1ccc[nH]1 (stereo not drawn) as the molecule, how does the inhibition read?
**A.** -3.09%

**Q.** Which inhibition does the source give for Cc1ccccc1CN1CCN2C(C(=O)Nc3ccc(-n4cccc4)cc3)=COC2=NC1=O here?
**A.** 88.2% (active)

**Q.** Which inhibition does the source give for COc1ccc(CC2CCN(S(=O)(=O)c3ccc(C#N)cc3)CC2)cc1 here?
**A.** 52.4% (active)

**Q.** With CC(C)=CCCC(C)[C@@H]1CC[C@]2(C)C3=C(CC[C@@]12C)C1(C)CC[C@H](O)C(C)(C)C1CC3 (stereo partly drawn) as the molecule, how does the inhibition read?
**A.** 49.1%

**Q.** For CCCc1nc2sc3c(NCCN(C)C)ncnc3c2c2c1CCCC2, which inhibition is on record?
**A.** -36.3%

**Q.** For Clc1ccc(-c2nc(NCCN3CCOCC3)c3ccc(Cl)cc3n2)cc1, which inhibition is on record?
**A.** 47.7%

**Q.** With O=C(c1cccc(OC(F)F)c1)N1CCN(Cc2ccc(-c3noc(-c4ccco4)n3)cc2)CC1 as the molecule, how does the inhibition read?
**A.** 91.3% (active)

**Q.** With S=C(Nc1ccc(Cl)cc1)Nc1ccc2cn[nH]c2c1 as the molecule, how does the inhibition read?
**A.** 37.2%

**Q.** For Cc1cc(=O)[nH]c(-n2nc(C3CC3)cc2NC(=O)c2ccccc2)n1, which inhibition is on record?
**A.** 100% (active)

**Q.** With Fc1ccc(CSc2ncnc3c2nnn3Cc2ccccc2F)cc1 as the molecule, how does the inhibition read?
**A.** -32.2%

**Q.** Which inhibition does the source give for Fc1ccc(C2C=C3Oc4ccccc4N=C3NN2)cc1 (stereo not drawn) here?
**A.** 92.6% (active)

**Q.** With N#Cc1nc(NC(=O)c2ccc(N3CCCC3)c(F)c2)[nH]c1C#N as the molecule, how does the inhibition read?
**A.** 70.6% (active)

Reference: PubChem BioAssay AID1259343 (VanderVen Lab, College of Veterinary Medicine, Cornell …, 2017)
